In the supplement of paper PMC6555819:

Assays:
Test in all cases: PBM binding z-score (relative to random genomic background probes); higher = stronger binding; sequences stand for … in GC…GCGATTGACAGCGTAGAATGAAGG
[1] = test system: RARb homodimer (NR concentration 270 nM)
Summary of the method: (§1)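 Ligand-free nuclear receptor dimers were applied to custom Agilent 4×180K protein-binding microarrays whose double-stranded probes carried direct-repeat seeds, single-nucleotide variants, half-site ablations and random human genomic background sequences in 34-nt variable regions. Incubation lasted 1 h. Binding z-scores were computed against the random background probes from regression-normalized fluorescence.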

[2] = test system: RARg:RXRa (NR concentration 270 nM, RXRa partner concentration 90 nM)
Summary of the method: as §1

[3] = test system: RARg homodimer (NR concentration 270 nM)
Summary of the method: as §1

[4] = test system: RXRa DBDmut IVT, anti-RXR (DBD mutation: RXRa K156A/R161A, NR concentration 90 nM)
Summary of the method: as §1

[5] = test system: RXRa homodimer (NR concentration 180 nM)
Summary of the method: as §1

[6] = test system: THRa:RXRa (NR concentration 90 nM, RXRa partner concentration 90 nM)
Summary of the method: as §1

[7] = test system: THRa homodimer (NR concentration 90 nM)
Summary of the method: as §1

[8] = test system: VDR homodimer (NR concentration 270 nM)
Summary of the method: as §1

Sequence CCTCCTGGGCCAAAGGTCATTGATTCCAATGCTC has a PBM binding z-score [1] of 4.24, a PBM binding z-score [2] of 5.81 and a PBM binding z-score [3] of 4.61. For the same sequence, the PBM binding z-score [4] was 0.646, the PBM binding z-score [5] was 6.35 and the PBM binding z-score [6] was 3.17. It also gave a PBM binding z-score [7] of 0.804 and a PBM binding z-score [8] of 2.32.

TCTTGTAGATCAAAGTTTAAGAAAGCCGAAGCCT gave a PBM binding z-score [1] of 0.469, a PBM binding z-score [2] of 0.16 and a PBM binding z-score [3] of 0.307. It also gave a PBM binding z-score [4] of 1.22, a PBM binding z-score [5] of 0.561 and a PBM binding z-score [6] of 0.0453. For the same sequence, the PBM binding z-score [7] was -0.571 and the PBM binding z-score [8] was -0.214.

In the case of TATACAGGGTCAAAGGCCAGATTACGAATGTCGA, the PBM binding z-score [1] is reported as 3.49, the PBM binding z-score [2] is reported as 5.72 and the PBM binding z-score [3] is reported as 4.99. For the same sequence, the PBM binding z-score [4] was 3.29, the PBM binding z-score [5] was 6.99 and the PBM binding z-score [6] was 3.6. The PBM binding z-score [7] was 0.972 and the PBM binding z-score [8] was 2.54.

TCATATAGTTAAATGCTAGGTGAAAGTCCGATCT showed a PBM binding z-score [1] of 0.141, a PBM binding z-score [2] of 0.1 and a PBM binding z-score [3] of 0.364. The PBM binding z-score [4] was 1.68, the PBM binding z-score [5] was 0.476 and the PBM binding z-score [6] was 0.852. The PBM binding z-score [7] was 0.605 and the PBM binding z-score [8] was 0.158.

With ACTATTAGTAGACTTAGGGCAACCGATACGACGC the PBM binding z-score [1] was 0.674, the PBM binding z-score [2] was 0.363 and the PBM binding z-score [3] was 0.941. For the same sequence, the PBM binding z-score [4] was 0.409, the PBM binding z-score [5] was 0.292 and the PBM binding z-score [6] was 0.596. The PBM binding z-score [7] was 0.558 and the PBM binding z-score [8] was 0.227.

With GATACAGGGTCACCTAGAGGCCAGAGTATGGAAA the PBM binding z-score [1] was 3.89, the PBM binding z-score [2] was 7.38 and the PBM binding z-score [3] was 5.66. For the same sequence, the PBM binding z-score [4] was 2.02, the PBM binding z-score [5] was 6.04 and the PBM binding z-score [6] was 3.91. For the same sequence, the PBM binding z-score [7] was 1.32 and the PBM binding z-score [8] was 1.97.

TCTTGTAGATAAACAGGAGGTTAAGAAAGATCGA showed a PBM binding z-score [1] of 0.563, a PBM binding z-score [2] of 0.413 and a PBM binding z-score [3] of 0.451. For the same sequence, the PBM binding z-score [4] was 0.64, the PBM binding z-score [5] was 0.929 and the PBM binding z-score [6] was 0.693. The PBM binding z-score [7] was -0.428 and the PBM binding z-score [8] was -0.0637.

CCTTACGGCTCAAGGTTATAGCACGGGTGGTACG gave a PBM binding z-score [1] of 0.426, a PBM binding z-score [2] of 0.285 and a PBM binding z-score [3] of 0.278. It also gave a PBM binding z-score [4] of -0.298, a PBM binding z-score [5] of 0.615 and a PBM binding z-score [6] of 1.05. It also gave a PBM binding z-score [7] of 0.716 and a PBM binding z-score [8] of 0.469.

For CCTAGCTGGCCAGGGTCACTCAAGCATTTCGCTT, the PBM binding z-score [1] was 2.33, the PBM binding z-score [2] was 3.05 and the PBM binding z-score [3] was 2.03. It also gave a PBM binding z-score [4] of 0.326, a PBM binding z-score [5] of 3.3 and a PBM binding z-score [6] of 2.88. The PBM binding z-score [7] was 0.857 and the PBM binding z-score [8] was 0.994.

Sequence CCTTACGGGTCACTCCAGGTTATAGCGTCGGAGT has a PBM binding z-score [1] of 2.85, a PBM binding z-score [2] of 4.55 and a PBM binding z-score [3] of 4.23. The PBM binding z-score [4] was 1.41, the PBM binding z-score [5] was 4.06 and the PBM binding z-score [6] was 5.06. The PBM binding z-score [7] was 0.469 and the PBM binding z-score [8] was 1.5.

Sequence CGAACTAGGTCAAGGACAGTGAGTCTCCGCACGC has a PBM binding z-score [1] of 3, a PBM binding z-score [2] of 3.43 and a PBM binding z-score [3] of 4.13. It also gave a PBM binding z-score [4] of 1.02, a PBM binding z-score [5] of 2.28 and a PBM binding z-score [6] of 3.1. The PBM binding z-score [7] was 1.85 and the PBM binding z-score [8] was 0.408.

CGTTCAAGGTCAATGCTAGGTCAGTGAAAGCATT gave a PBM binding z-score [1] of 4.78, a PBM binding z-score [2] of 7.74 and a PBM binding z-score [3] of 7.18. For the same sequence, the PBM binding z-score [4] was 4.09, the PBM binding z-score [5] was 5.88 and the PBM binding z-score [6] was 4.72. The PBM binding z-score [7] was 3.33 and the PBM binding z-score [8] was 3.44.

Work on TGGCCTAGGTCATTCAGGGGCCAGTATAGAAAGC yielded a PBM binding z-score [1] of 3.18, a PBM binding z-score [2] of 6.37 and a PBM binding z-score [3] of 5.07. The PBM binding z-score [4] was 1.39, the PBM binding z-score [5] was 3.29 and the PBM binding z-score [6] was 3.47. The PBM binding z-score [7] was 0.314 and the PBM binding z-score [8] was 1.37.

Sequence CCGACTGGGGCAGAAAGGTTACGATACCATCCGG has a PBM binding z-score [1] of 2.38, a PBM binding z-score [2] of 1.96 and a PBM binding z-score [3] of 1.37. The PBM binding z-score [4] was -0.562, the PBM binding z-score [5] was 2.09 and the PBM binding z-score [6] was 1.15. It also gave a PBM binding z-score [7] of -0.229 and a PBM binding z-score [8] of -0.0227.

CCTCGGAGGACAGAAGGCCAGAGCTGTCCGCTTT gave a PBM binding z-score [1] of 0.275, a PBM binding z-score [2] of -0.112 and a PBM binding z-score [3] of 0.0875. The PBM binding z-score [4] was -0.346, the PBM binding z-score [5] was -0.765 and the PBM binding z-score [6] was 0.0492. It also gave a PBM binding z-score [7] of -0.927 and a PBM binding z-score [8] of -0.212.

CTCGAAAGATCGTGCTCAGGTGAGTATACCAAAC was tested, and the PBM binding z-score [1] was -0.0864, the PBM binding z-score [2] was -0.0578 and the PBM binding z-score [3] was -0.229. The PBM binding z-score [4] was -0.0478, the PBM binding z-score [5] was -0.33 and the PBM binding z-score [6] was 1.28. It also gave a PBM binding z-score [7] of 0.584 and a PBM binding z-score [8] of -0.082.
